Only some compounds are listed: those with a hit (about 1.3% of all), similar ones and a draw of the others.
PTHR1 ag = qHTS for PTHR1 Agonists: Primary Screen; Potency, µM (top dose mostly 115 µM), without a hit: top-dose activation, usual class: activators; Parathyroid hormone/parathyroid hormone-related peptide receptor (Homo sapiens), Q03431; HEK293 GP2 PTHR1 cells, GloSensor cAMP luminescence, 1 h; 410,000 tested, 0.075% active; also: potency is read from the fitted curve at half-maximal effect; nearly all actives have a fitted effect of over 55% in size
Target sequence (Q03431 whole entry, looked up): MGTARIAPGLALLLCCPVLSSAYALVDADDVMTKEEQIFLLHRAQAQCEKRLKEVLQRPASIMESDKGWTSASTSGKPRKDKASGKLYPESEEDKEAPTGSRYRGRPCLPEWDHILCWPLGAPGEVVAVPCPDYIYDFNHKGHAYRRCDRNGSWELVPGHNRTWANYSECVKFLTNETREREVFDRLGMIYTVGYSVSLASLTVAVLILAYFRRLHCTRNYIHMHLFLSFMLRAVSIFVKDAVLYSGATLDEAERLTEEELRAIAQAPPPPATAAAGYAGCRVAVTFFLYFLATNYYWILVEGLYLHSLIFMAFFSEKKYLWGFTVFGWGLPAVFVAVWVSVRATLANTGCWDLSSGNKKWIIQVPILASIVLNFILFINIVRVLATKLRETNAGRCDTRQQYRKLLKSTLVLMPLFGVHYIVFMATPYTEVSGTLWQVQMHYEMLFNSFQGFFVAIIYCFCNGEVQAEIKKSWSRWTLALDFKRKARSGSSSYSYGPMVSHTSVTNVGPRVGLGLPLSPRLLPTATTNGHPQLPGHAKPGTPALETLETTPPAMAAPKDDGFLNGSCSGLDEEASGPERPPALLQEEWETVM
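HEK-293-derived GP2 cells expressing PTHR1 and a GloSensor cAMP reporter, 3,000/well, plated overnight, given luciferin plus IBMX (each 0.5 mM as added) for 1 h at 37 °C, then compound for 1 h at 37 °C. Luminescence was read after 15 min at room temperature.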
Mito fusion act = qHTS Assay for Small Molecule Inhibitors of Mitochondrial Division or Activators of Mitochondrial Fusion; S. cerevisiae fusion-defective mutant growth rescue, CellTiterGlo 48 h; Potency, µM (series often up to 46.1 µM), for the others: top-dose growth rescue (activation), actives largely listed as activators; 320,000 tested, 0.23% active; AID 485298, 2010; also: potency is read from the fitted curve at half-maximal effect; % of control where 0% means no effect; nearly all actives have a fitted effect of over 45% in size
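Compounds are tested for their ability to restore growth of mitochondrial fusion-defective yeast strains at non-permissive 37C in YPEG medium over 48 hours. Viability is quantified by luciferase luminescence.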
Chronic BCR inh = qHTS Assay to Find Inhibitors of Chronic Active B-Cell Receptor Signaling; ABC-DLBCL IkBa-CBG/CBR reporter, luminescence ratio, 4 h; Potency, µM (highest dose often 46.1 µM), inactives show at the top dose activity change, negative = inhibition, usual class: inhibitors; 340,000 tested, 0.05% active; AID 493014, 2011; active = well fitted inhibition curve with a large enough effect in the signal ratio, with a control signal flat, not every such curve was filed as active; inconclusive = small, poorly fitted or top-dose-only effect, or effect the other way, or a change in a side signal; the % refers to the signal ratio;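 also: potency is read from the fitted curve at half-maximal effect; plate controls were basal doxycycline-induced cells for no effect and cells given 10 µM MG132 for full effect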
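Compounds up to 46 uM were incubated four hours with TMD8 cells whose green CBG68 luciferase is fused to IkappaBalpha; red CBR luminescence normalised the signal, and concentration-effect curves were fitted to fusion, red and ratio data.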
BRCA1 expr act = qHTS Assay to Identify Small Molecule Activators of BRCA1 Expression; Potency, µM (series often up to 46.1 µM), without a hit: at the top dose activation, hits mostly activators; 380,000 tested, 1.1% active; MCF7-BRCA1-FFLuc reporter, luminescence, 48 h; response scale: scaled: vehicle 0%, 10 µM genistein 100%; also: potency is read from the fitted curve at half-maximal effect; nearly all actives have a fitted effect of over 80% in size
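MCF7-BRCA1-FFLuc, 2000 cells/well; 2 h attach, 37 °C/5% CO2; compound 48 h; luciferase substrate 15 min; luminescence end-point. Norm. to genistein 10 microM max activation and DMSO; concentration-response curves fitted.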
TCR activator = Activators of T cell receptors: qHTS campaign; primary human leukocytes, anti-CD3, IL-2 HTRF, 48 h; Potency, µM (titrated, usually from 9.22 µM), for the others: at the highest dose activation of IL-2 secretion, usual class: activators; 330,000 tested, under 10 active; also: % of control where 0% means no effect
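HTRF read-out of IL-2 secretion: europium cryptate donor excited at 320nm, d2 acceptor emission at 665nm. Cells were primary human leukocytes incubated 48 hr with compounds and a-CD3 beads, supplying TCR signal only.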
IL2 activator = qHTS of IL-2 Activators; IL-2 activation reporter assay, cell-based qHTS; stimulated with anti-CD3/CD4/CD28 beads; in transgenic mouse T cells; 360,000 tested, 0.065% active; activation, % (series mostly up to about 46 µM); in the data active = activation above about 50%; inconclusive = mostly about 30% to 49%; also: 0% is about no effect
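Using fluorescent plate cytometry, EGFP and DsRed are detected in transgenic mouse T cells stimulated 18 h at 37 degrees C with antibody-coated beads after 60 min compound pretreatment.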
* hit, by the source's call; i = inactive; ? = inconclusive; . = no result shown; [ ] = dose if it differs, or a comment. Unless noted, calls follow the shape of the dose curve; as a rule, active = well fitted curve in the direction sought with a large enough effect; inconclusive = small, poorly fitted or top-dose-only effect, or another doubt; inactive = no such curve, though single readings can be large; an effect the other way counts as inactive or inconclusive.

SMILES	PTHR1 ag	Mito fusion act	Chronic BCR inh	BRCA1 expr act	TCR activator	IL2 activator
CC1(C)CC2(CCO1)OC(=O)CC2C(=O)Nc1ccccc1Cl (stereo not drawn)	-29%	2%	10%	91%	2%	0
COc1cc(SC)ccc1C(=O)NC1CCCCC1	i	32µM*	2%	?	-5%	0
Nc1c(-c2ccc(Cl)cc2)nnn1-c1ccccc1	-10%[57.5 µM]	3%	?	7.1µM*	-1%	0
COc1ccc(NC(=S)NC(=O)c2ccccc2)cn1	-8%	-8%	?	11µM*	-5%	-1
Cc1ccccc1CNC(=O)Cc1ccccc1[N+](=O)[O-]	-29%	-3%	0%	14µM*	-4%[46.1 µM]	0
COC(=O)c1c(-c2cc(OC)cc(OC)c2)sc2ccc(OC)cc12	-15%	.	?	16%	3%	0
CC(C(=O)N1CCCC1)N(c1ccccc1)S(C)(=O)=O (stereo not drawn)	.	0%	1%	.	.	.
Cc1cc(/C=N/NC(=O)c2ccc(O)cc2)c(C)n1C1CC1	-19%	3%	?	16%	1%	0
CC(C)Oc1cccc(C(=O)NC(=S)Nc2ccccc2)c1	-24%	2%	?	13µM*	2%[46.1 µM]	-1
CCOc1ccc2c(c1)c(N=Nc1cccc(C(=O)O)c1)c(O)n2C	-22%	16%	?	10µM*	-4%	0
O=c1c(Cl)c(Cl)cnn1-c1ccccc1	-89%	-3%	?	-90%	9%[46.1 µM]	-4
Cc1ccc(CN2C(=O)C(Cc3ccccc3)Nc3ncnc(N4CCN(c5ccccc5)CC4)c32)cc1 (stereo not drawn)	-3%	11µM*	0%	-3%	-5%	1
C=CCN1N=C(/C=C/c2ccc(OC)cc2)CCC1=O	-4%	11%	3%	?	1%	0
O=C(O)c1cccnc1Sc1ccc(Cl)cc1	50µM*	-5%	1%	37%	-4%	2
c1ccc2c(N=NN3CCCCC3)ccnc2c1	.	.	.	-30%	.	.
Cc1ccc(S(=O)(=O)NCC(=O)N2CCc3ccccc3C2)cc1	-23%	0%	-2%	-30%	0%	2
O=C(Cc1ccccc1)Nc1cccc(-c2nnc(-c3ccco3)o2)c1	i	2%	5%	16%	-1%	-1
CC(C)CCOc1ccc(CC(=O)NO)cc1	.	.	.	-1%	.	.
COc1ccc(C)cc1S(=O)(=O)N(C)CC(=O)NCc1ccccn1	i	-1%	-2%	-1%	0%	4
Clc1ccc(CSc2nnc3ccccn23)c(Cl)c1	i	3%	?	10µM*	-1%[46.1 µM]	1
Cc1ccc2cc3cc(C(=O)NC4CCCCC4)oc3nc2c1	-37%	4%	-14%	4µM*	0%	1
COc1ccc(C)cc1NC(=O)CSc1nc(=O)n(Cc2ccccn2)c2c1CCC2	-23%	.	?	-19%	.	.
COc1cccc(NC(=O)NC2CCCCCCC2)c1	i	-1%	-7%	10µM*	1%	-1
CC(CN1CCOCC1)OC(=O)c1ccc2c(c1)OCCO2 (stereo not drawn)	-3%[57.5 µM]	-26%	?	7.9µM*	1%	1
C/C=C(\NNC(C)=O)c1ccc(O)cc1	.	.	.	9%	.	.
SMILES	PTHR1 ag	Mito fusion act	Chronic BCR inh	BRCA1 expr act	TCR activator	IL2 activator
Cc1cc(Nc2ncc(Cl)cc2Cl)n(-c2ccccc2C)n1	i	22µM*	0%	-23%	0%[46.1 µM]	-2
CSCc1ccc(C(=O)NCc2ccc(C)cc2)cc1	i	-6%	-4%	50%	-2%[46.1 µM]	-3
CNc1nn(-c2cccc(Cl)c2)nc1N	-4%	5%	9%	10µM*	4%	-2
Cn1cccc1C(=O)OCC(=O)Nc1ccc2c(c1)OCCO2	-42%	.	?	2µM*	-2%[46.1 µM]	-1
COc1cccc(OC)c1CNC(=O)C1CCC(=O)N(CC2CCCCC2)C1 (stereo not drawn)	i	-2%	7%	-4%	-16%	-2
Cc1csc(NC(=O)Cc2ccccc2Cl)n1	i	-6%	6%	10µM*	-2%	1
CCOC(=O)NNC(=O)NCCCCCCNC(=O)NNC(=O)OCC	-20%	-1%	1%	-3%	6%	0
COC(c1ccccc1)c1nnc(CCC(=O)N(C)Cc2cccc(-n3cccn3)c2)o1 (stereo not drawn)	-28%	-2%	0%	13µM*	-1%	6
COCCNC(=O)/C(C#N)=C/c1cccc(/C=C(\C#N)C(=O)NCCOC)c1	-37%	-3%	15µM*	-46%	7%[46.1 µM]	-5
O=C(O)c1ccccc1Nc1ccc([N+](=O)[O-])cc1	-26%	3%	13%	13µM*	-1%[46.1 µM]	-2
Fc1cccc(CSc2ccc(-c3ccc4c(c3)OCO4)nn2)c1	i	-14%	?	83%	-5%[46.1 µM]	0
CN(c1ccccc1)c1nc(C#N)nc(N2CCOCC2)n1	.	.	.	-46%	.	.
COc1cc(OC)c2c(=O)cc(-c3ccccc3)oc2c1	-45%	-1%	?	7.9µM*	3%	0
Cc1ccc(-n2c(C)cc(/C=N/Nc3ccc([N+](=O)[O-])cn3)c2C)cc1	-19%	-1%	?	59%	-3%	-4
COc1ccc(OC)c(-c2csc(NC(=O)COC(=O)C3(C)CC3(Cl)Cl)n2)c1 (stereo not drawn)	-34%	16µM*	?	-25%	2%	0
O=C(c1ccc([N+](=O)[O-])cc1)N(Cc1cccs1)C1CCS(=O)(=O)C1 (stereo not drawn)	1%	3%	0%	-12%	4%	-3
CCOc1ccccc1NC(=O)c1cccc2c1C(=O)N(CCOC)C2	-10%	3%	4%	-2%	6%	-2
COc1c(C)cc(Br)cc1C(=O)Nc1cccc(NC(=O)c2ccco2)c1	-16%	20µM*	?	-55%	-2%	0
c1ccc(CN=C2NN=C(c3ccccc3)CS2)cc1	-53%	0%	?	68%	-1%	-1
CC#CCCCC(=O)Nc1ccc(C(=O)O)cc1	?	-2%	-9%	0%	-3%	-2
CC(C)NC(=O)c1ccc(N(Cc2ccc(Cl)cc2)S(C)(=O)=O)cc1	i	4%	-10%	-10%	-2%	0
Cc1ccc(S(=O)(=O)N2CCN(c3nc(-c4cccs4)nc4ccccc34)CC2)c(C)c1	.	.	.	-2%	.	.
Cc1ccc(C(=O)Nc2nc3ccccc3s2)s1	-25%[57.5 µM]	3%	?	-4%	13%	-2
O=C(Cc1ccc(Cl)c(Cl)c1)OCC(=O)c1ccc[nH]1	-14%	3%	2%	-18%	1%	-4
